Some test systems named below: SK-MEL-2 melanoma; EKVX NSCLC; SN12C renal; UO-31 renal; TK-10 renal; ACHN renal; CAKI-1 renal; A498 renal; CCRF-CEM leukemia; MOLT-4 leukemia.
Experiment in all cases: NCI-60 one-dose screen, 48 h (100 = growth as untreated, 0 = no growth, -100 = all killed)
Holding throughout (settings): 10 µM unless noted

SMILES strings stand for the structures. This is part of a sample that, as a whole, favours compounds with a hit. Of some 83,000 tested, about 20% had one in any assay.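 Growth was measured after 48 h exposure to one concentration of compound in 96-well plates. Values under 10 count as active.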 Unmarked numbers belong to inactive results. Activity calls are given as the source filed them.

In the case of `COC(=O)c1c2c(c(C)[n+]([O-])c1C)C(=O)C=CC2=O`, the growth was -63.1% (active) in the test with SK-MEL-2 melanoma; 98.3% in the test on EKVX NSCLC; -87.7% (active) with SN12C renal; -64.8% (active) with UO-31 renal; 72.9% in the test on TK-10 renal; -37.6% (active) in the test with ACHN renal. The growth with CAKI-1 renal is 2.19% (active); in the test on A498 renal, 60.8%; in the test with CCRF-CEM leukemia it was 0.622% (active); in the test with MOLT-4 leukemia it was -1.84% (active).
For the compound `Cc1ccc2[nH]c(-c3ccc(S(C)(=O)=O)cc3)c(/C=N/N=C(N)N)c2c1`, the growth in the test on SK-MEL-2 melanoma is 43.2%; in the test with EKVX NSCLC, 90.2%; in the test with SN12C renal, 56.9%; in the test with UO-31 renal, 60%; in the test with TK-10 renal it was 90.9%; in the test with ACHN renal it was 63%. Also, the growth in the test on CAKI-1 renal is 52.3%; with A498 renal it was 38.2%; in the test with CCRF-CEM leukemia it was 37.2%; with MOLT-4 leukemia, 41.6%.
As to `COc1ccc(NC(=O)c2ccc(C(=O)Nc3ccc(OC)cc3OC)cc2)c(OC)c1`, the growth in the test with SK-MEL-2 melanoma was 80.4%; with EKVX NSCLC, 73.7%; with SN12C renal, 65%; in the test on UO-31 renal it was 52.4%; in the test on TK-10 renal it was 69.7%; with ACHN renal, 71.9%. For the same compound, the growth in the test with CAKI-1 renal was 68.1%; with A498 renal it was 58.6%; in the test with CCRF-CEM leukemia, 90%; with MOLT-4 leukemia, 94.3%.
For the compound `NS(=O)(=O)c1ccc(N/C=C/C(=O)c2cc3ccccc3oc2=O)cc1`, the growth with SK-MEL-2 melanoma was 109%; in the test with EKVX NSCLC, 84%; in the test with SN12C renal, 96%; with UO-31 renal, 62.4%; in the test with TK-10 renal it was 125%; with ACHN renal, 99.7%. For the same compound, the growth is 80.1% with CAKI-1 renal, 111% in the test on A498 renal, 108% with CCRF-CEM leukemia and 103% with MOLT-4 leukemia.
Turning to `CCOC(=O)C1=C(C)N=C2SC=C(c3ccccc3)N2[C@H]1c1cn[nH]c1-c1ccc(Cl)cc1`, the growth in the test with SK-MEL-2 melanoma is 65.6%; in the test with EKVX NSCLC, 72.3%; with SN12C renal, 48.8%; in the test with UO-31 renal, -33% (active); in the test on TK-10 renal, 63.3%; in the test with ACHN renal it was 41.1%. Further, the growth in the test on CAKI-1 renal is -15.1% (active); in the test on A498 renal, 68.8%; in the test with CCRF-CEM leukemia, -19.8% (active); in the test with MOLT-4 leukemia, -7.33% (active).
As for `Oc1c(Cl)cc(Cl)c2ccc(Cn3cc(-c4cccc(C(F)(F)F)c4)nn3)nc12`, the growth is 93.8% with SK-MEL-2 melanoma; 80.1% in the test with EKVX NSCLC; 84.6% in the test on SN12C renal; 73.4% with UO-31 renal; 99.7% in the test on TK-10 renal; 47.9% with ACHN renal. Besides, the growth is 31.1% with CAKI-1 renal, 91.1% in the test with A498 renal, 6.72% (active) in the test with CCRF-CEM leukemia and 3.08% (active) in the test with MOLT-4 leukemia.
With `O=C(Cn1nnc([N+](=O)[O-])n1)c1ccccc1`, the growth is 73.3% in the test on SK-MEL-2 melanoma; 100% in the test with EKVX NSCLC; 102% with SN12C renal; 85.1% in the test with UO-31 renal; 92% in the test on TK-10 renal; 107% with ACHN renal. The growth with CAKI-1 renal is 77.7%; in the test on A498 renal it was 48.6%; in the test with CCRF-CEM leukemia, 58.6%; in the test with MOLT-4 leukemia, 95.3%.
For the compound `C=C(CN1CC=CCC1)[C@@H]1CC[C@]2(CO)CC[C@]3(C)[C@H](CC[C@@H]4[C@@]5(C)CC[C@H](O)C(C)(C)[C@@H]5CC[C@]43C)[C@@H]12`, the growth is 110% in the test on SK-MEL-2 melanoma; 104% with EKVX NSCLC; 98.1% in the test with SN12C renal; 93.7% in the test with UO-31 renal; 123% with TK-10 renal; 114% in the test on ACHN renal. The growth was 106% in the test on CAKI-1 renal, 112% in the test with A498 renal, 91.3% in the test on CCRF-CEM leukemia and 86.5% in the test with MOLT-4 leukemia.
In the case of `CN1CCN(Cc2ccc(NC(=O)c3cncc(C#Cc4cncc5ncccc45)c3)cc2C(F)(F)F)CC1`, the growth was -69.1% (active) in the test with SK-MEL-2 melanoma; 39.2% in the test with EKVX NSCLC; 21.3% with SN12C renal; -10.2% (active) with UO-31 renal; 22% with TK-10 renal; 8.35% (active) with ACHN renal. The growth was -19.7% (active) in the test with CAKI-1 renal, -25.5% (active) in the test on A498 renal, 3.31% (active) with CCRF-CEM leukemia and 9.12% (active) in the test on MOLT-4 leukemia.
Take `CCCCCn1sc(=O)n(Cc2ccc(CNC(=O)OCc3ccc4c(Cl)cc(Cl)c(O)c4n3)cc2)c1=O`: the growth is 90.1% in the test with SK-MEL-2 melanoma; 86% in the test with EKVX NSCLC; 51.4% in the test on SN12C renal; 11.6% with UO-31 renal; 68.8% in the test with TK-10 renal; 28.9% in the test with ACHN renal. The growth in the test with CAKI-1 renal was 55%; in the test with A498 renal it was 80.7%; with CCRF-CEM leukemia, 34.4%; in the test with MOLT-4 leukemia, 31.8%.
As to `Oc1c(I)cc(-c2nc3ccccc3s2)cc1CN(Cc1ccccn1)Cc1ccccn1`, the growth in the test with SK-MEL-2 melanoma is 14.8%; in the test on EKVX NSCLC it was 8.07% (active); with SN12C renal it was 17.3%; with UO-31 renal, -26.6% (active); with TK-10 renal, 14.5%; in the test with ACHN renal, 8.93% (active). In addition, the growth was 5.39% (active) in the test on CAKI-1 renal, 18.1% in the test on A498 renal, 7.86% (active) with CCRF-CEM leukemia and 0.129% (active) in the test with MOLT-4 leukemia.
As for `CC1(C)O[C@H]2OC3CCC(=O)CC3(O)[C@H]2O1` (stereo not given in full), the growth with SK-MEL-2 melanoma is 102%; in the test on EKVX NSCLC, 112%; in the test with SN12C renal it was 103%; in the test with UO-31 renal it was 79.5%; in the test on TK-10 renal, 97.7%; in the test with ACHN renal, 110%. In addition, the growth with CAKI-1 renal was 101%; with A498 renal it was 95.1%; with CCRF-CEM leukemia it was 106%; in the test on MOLT-4 leukemia, 112%.
In the case of `O=C1NC(=Nc2ccc(O)cc2)S/C1=C\c1cccs1`, the growth in the test on SK-MEL-2 melanoma was 97.9%; with EKVX NSCLC, 38.8%; with SN12C renal it was 46.1%; in the test on UO-31 renal, 52.5%; with TK-10 renal it was 69.3%; in the test on ACHN renal, 30.3%. Further, the growth in the test on CAKI-1 renal is 40.9%; in the test on A498 renal, 15.9%; with CCRF-CEM leukemia it was 11.9%; with MOLT-4 leukemia, 23.1%.
Turning to `N#Cc1c(-c2ccccc2)c(C#N)c2c(C#N)c(N)nn2c1N`, the growth in the test on SK-MEL-2 melanoma was 9.95% (active); in the test on EKVX NSCLC it was 47.3%; in the test with SN12C renal, 51.7%; in the test with UO-31 renal, 52.1%; in the test with TK-10 renal, 67%; in the test with ACHN renal, 60.9%. The growth was 47% in the test with CAKI-1 renal, -8.04% (active) in the test with A498 renal, 13.3% with CCRF-CEM leukemia and 11.7% in the test with MOLT-4 leukemia.
As for `CCNCc1ccc(O)c2ncccc12`, the growth with SK-MEL-2 melanoma was 15.4%; in the test with EKVX NSCLC, 25.1%; in the test on SN12C renal, 34%; with UO-31 renal, 18.1%; in the test with TK-10 renal, 5.97% (active); with ACHN renal, 22.7%. Further, the growth in the test on CAKI-1 renal is 35.3%; in the test on A498 renal it was 59.5%; in the test on CCRF-CEM leukemia, 27.3%; with MOLT-4 leukemia it was 29%.
